This is an account of results in PubChem BioAssay AID521 (Sanford-Burnham Center for Chemical Genomics, 2006).

SMILES strings stand for the structures. About 730 (0.66%) of roughly 110,000 compounds were called active. Only a selection was taken, and actives are over-represented in it overall. Values without a mark were called inactive. Rule as the data show it: active = inhibition above about 50%; inconclusive = no clear call, values can overlap the other calls; inactive = below that.

In this test the target is Tyrosine-protein phosphatase non-receptor type 7 (Homo sapiens) (UniProt P35236). As to the kind of experiment: inhibitors of human HePTP phosphatase, primary screen, biochemical, absorbance, leukemia target (AID 521).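 Also: plate controls were vehicle for no effect and reference inhibitor for full effect.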 Conditions: recombinant HePTP phosphatase activity, OD absorbance; at 20 µM; hits give high values.
Sequence of Tyrosine-protein phosphatase non-receptor type 7 (Homo sapiens) (P35236 whole entry, looked up): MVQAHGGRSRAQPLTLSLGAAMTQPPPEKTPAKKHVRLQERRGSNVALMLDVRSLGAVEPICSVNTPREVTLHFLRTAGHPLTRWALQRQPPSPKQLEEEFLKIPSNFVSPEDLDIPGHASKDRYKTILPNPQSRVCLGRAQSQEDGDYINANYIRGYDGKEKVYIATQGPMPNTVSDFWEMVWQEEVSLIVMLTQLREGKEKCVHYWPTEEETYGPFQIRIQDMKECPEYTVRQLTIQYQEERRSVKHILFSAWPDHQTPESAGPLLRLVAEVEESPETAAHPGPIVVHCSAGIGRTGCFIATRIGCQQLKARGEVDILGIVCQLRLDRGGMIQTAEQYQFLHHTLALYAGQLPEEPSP
Consider `CCOC(=O)c1cnn(-c2ccccc2)c1NC(=O)c1ccc([N+](=O)[O-])cc1`, for which the inhibition is 1.7%. The figure for `N#CC1=C(N)n2c(s/c(=C\c3ccc4c(c3)OCO4)c2=O)=C(C#N)C1c1ccc2c(c1)OCO2` (configuration not stated) is 86.3% (active); for `COc1ccc2nc(C)c(CCC(C)=O)c(Cl)c2c1` it is 6.4%. To `CN(C)c1ccc(C2/C(=C(\O)c3ccccc3)C(=O)C(=O)N2CCCC(=O)O)cc1` (configuration not stated) belongs 3.2%. The figure for `N/C(=C\C(=O)/C=C\c1ccccc1)C(Cl)(Cl)Cl` is -0.8%; for `O=C(Nc1cccc(Br)c1)C(=O)NC1CCCC1` it is -7.9%; for `COC(=O)c1sc(NC(=O)C2CCCCC2)c(C#N)c1C` it is 103% (active).

On to `O=C1NC(=S)N/C1=C/c1ccc(-c2cccc(Br)c2)o1`, for which the inhibition was 3.7%. To `COc1ccccc1C(=O)NC(NC(=O)c1ccccc1OC)c1ccc(Br)cc1` belongs 7.8%. To `NC(=S)N/N=C(/Cc1ccccc1)c1ccc(-c2ccccc2)cc1` belongs 6.5%; to `COc1cc(/C=C2\C(=O)NC(=S)N(c3cccc(Br)c3)C2=O)c([N+](=O)[O-])cc1OC`, 102% (active). To `CCCCOc1ccc(C(=O)NCc2ccco2)cc1` belongs 6%; to `OCCNCC(O)Cn1c2ccc(I)cc2c2cc(I)ccc21` (configuration not stated), -15.3%; to `COc1ccc(/C=C2\SC(=Nc3ccc(F)cc3)NC2=O)cc1OC`, 25.3%. `O=C(NC(NC(=S)Nc1ccc(I)cc1)C(Cl)(Cl)Cl)c1cccc([N+](=O)[O-])c1` (configuration not stated): the inhibition was -2.4%. The figure for `CCOC(=O)c1c(Nc2ccc(C)cc2)csc1C` is 5.4%; for `Cc1cc(NC(=O)C2CC3CCC2C3)no1` (configuration not stated) it is -16.7%; for `O=C1CC(N2CCN(c3ccccc3F)CC2)C(=O)N1c1cccc(Cl)c1` (configuration not stated) it is 5.6%. To `Cc1oc2ccccc2c1/C=N/n1cnc2sc3c(c2c1=O)CCCC3` belongs -2.6%. The figure for `Cc1cccc(NC(=O)/C(C#N)=C/c2ccc(-c3ccccc3[N+](=O)[O-])o2)c1` is 2.3%; for `Cc1ccc(N2C(=O)NC(=O)/C(=C\c3cccc(C)c3)C2=O)cc1` it is 4.7%.

Take `CC1(C)Cc2ccccc2C(N/N=C/c2c(O)ccc3ccccc23)=N1`: the inhibition was 5%.

Take `Cc1cc2oc(=O)cc(C)c2cc1NC(=O)c1ccccc1`: the inhibition is -31.1%. The figure for `Cc1[nH]n(-c2ccccc2)c(=O)c1C(=O)C(F)(F)F` is 3.1%. The figure for `COc1ccccc1C1SCCN1S(=O)(=O)c1ccc(-c2ccccc2)cc1` (configuration not stated) is 7.9%. The figure for `CCOC(=O)C1=C(C)N=c2s/c(=C\c3ccc4c(c3)OCO4)c(=O)n2C1c1ccc(C)cc1` (configuration not stated) is 1.8%; for `COc1ccc(/C=C2\C(=O)NC(=S)N(c3ccc(Br)cc3)C2=O)cc1` it is 8.6%; for `Cc1ccc(C(=O)Nc2ccccc2C(=O)NC2CCCCCC2)cc1` it is 2.4%.

For the compound `COC(=O)CCN(C(=O)c1ccc(F)cc1)c1ccccn1`, the inhibition was -21.6%. To `ONC(=Nc1ccc2c(c1)OCO2)C(=Nc1ccc2c(c1)OCO2)NO` belongs -7.5%; to `CCOC(=O)c1c(NC(=O)C2CC2c2ccccc2)sc2c1CCC2` (configuration not stated), 77.8% (active); to `O=C(O)CCCCCCCCCCN1C(=O)/C(=C/c2ccc(Br)cc2)SC1=S`, 70.7% (active).

`CCN(CC)c1ccc(C=C2C(=O)N(C)C(=O)N(C)C2=O)c(O)c1`: the inhibition was -4.9%. Take `Cc1oc2ccc(OCC(=O)c3ccccc3)cc2c1C(=O)O`: the inhibition was 6.3%. Turning to `COc1ccc(/C=C2/SC(=S)NC2=O)cc1I`, the inhibition was 7.7%. To `CCOc1ccc(NC(=S)NC(NC(=O)c2cccc(C)c2)C(Cl)(Cl)Cl)cc1` (configuration not stated) belongs 4.6%. `O=C1NC(=O)N(c2cccc(Br)c2)C(=O)/C1=C/c1cccc([N+](=O)[O-])c1`: the inhibition was 9.5%.

In the case of `Cc1ccccc1NC(=O)c1c(NC(=O)C(C)(C)C)sc2c1CCC(C)C2` (configuration not stated), the inhibition is 3.9%. The figure for `COc1ccc(NC(=O)c2cccc(N3C(=O)c4ccc(C(=O)Nc5ccc(OC)cc5)cc4C3=O)c2)cc1` is -8.7%; for `CCOc1cccc(-c2cc(C(=O)N3CCCCCC3)c3ccccc3n2)c1` it is -11.5%; for `Cc1cccc(NC(=O)COc2cc(C)c(Cl)c(C)c2)c1C` it is 2%. To `CCOC(=O)COc1ccc(/C=C2/NC(=S)NC2=O)cc1OC` belongs 4.1%; to `CCOc1cc(/C=N/NC(=O)c2cc(C)[nH]n2)ccc1Oc1ccc([N+](=O)[O-])cc1[N+](=O)[O-]`, 6.3%; to `O=C(Nc1ccc(N2CCOCC2)cc1)c1ccc2c(c1)OCO2`, -5.6%. The figure for `COC(=O)c1sc(NC(=O)C(Sc2ccccc2)c2ccccc2)c(C#N)c1C` (configuration not stated) is 10.9%. Consider `O=C(COc1cc2oc(=O)c3c(c2cc1Cl)CCCC3)OCc1ccccc1`, for which the inhibition is 7%. To `CCOc1ccccc1NC(=O)c1c(NC(=O)c2ccco2)sc2c1CCC(C)C2` (configuration not stated) belongs 4.6%; to `Cc1ccc(-c2cc(C(=O)NCc3ccccc3)c3ccccc3n2)o1`, 53.4% (active). The figure for `O=C(Nc1cccnc1)c1cnn2c1NC(c1ccco1)CC2C(F)(F)F` (configuration not stated) is 0.1%; for `Cc1cc(C)cc(NC(=O)CN2C(=O)c3ccccc3C2=O)c1` it is 4.6%; for `C/C(=C\C(=O)c1ccc(Br)cc1)Nc1ccccc1O` it is -2%. To `O=C(CCc1ccccc1)Nc1ccc(Cl)cc1` belongs 5.1%.
